About 83,000 compounds went through this panel and 20% of them were active in at least one assay; those are over-represented in the sample as a whole.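 Plates (96-well) were seeded with cells, treated with compound at one concentration, and incubated for 48 hours before percent growth was determined.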 Values without a mark were called inactive. The source made the active and inactive calls. How the source made its calls: active means growth percent below 10; inactive means the rest.

This assay deals with HL-60(TB) leukemia. As to the kind of experiment: NCI-60 one-dose screen, 48 h (100 = growth as untreated, 0 = no growth, -100 = all killed). The conditions noted are these: 10 µM unless noted.
`CNC(=S)NC(C)(C)C`: the growth is 92.6%.
The result for `Fc1ccc(-c2nnc(/C=C/c3cn(-c4ccccc4)nc3-c3ccccc3)o2)cc1` reads 94.2%; that for `COC(=O)[C@]1(C)CCC[C@]2(C)[C@H]3C[C@@H]4[C@H]5[C@@H]6CC/C(=N\OCC/C(N)=N/O)[C@H]5[C@@]3(CC[C@H]21)CC4(C(C)C)O6`, 30.6%.
The result for `CC1(C)N=C(N)N=C(N)N1c1ccc(OCC(=O)Nc2ccccc2)c(Cl)c1` reads 13.8%; that for `N#C/C(=C\c1ccc(Br)cc1)n1nnc2ccccc21`, 2.58% (active); that for `N#CC1C(c2ccc(Cl)cc2)=Nc2c(c(-c3ccccc3)nn2-c2ccccc2)C12C(=O)Nc1ccc(Cl)cc12` (centres undefined), -1.59% (active).
Take `CN(C)CCCCC(C(=O)CBr)(c1ccccc1)c1ccccc1`: the growth is -36.1% (active).
Under `CCn1cc(Cc2cc(C(=O)Nc3cc4cc(OC)c(OC)cc4c(C)n3)ccc2Cl)cn1` stands 13.9%.
Turning to `C=C1C(=O)O[C@H]2[C@H]1CC/C(COC(=O)OCCCCCOC(=O)OC/C1=C/CC[C@@]3(C)O[C@H]3[C@H]3OC(=O)C(=C)[C@@H]3CC1)=C\CC[C@@]1(C)O[C@@H]21`, the growth was -23.1% (active).
For the compound `CCn1cc(-c2ccnc(NCCNS(=O)(=O)c3ccc(Br)cc3)c2)c(-c2cccc(OC)c2)n1`, the growth was 81.4%.
Under `Cc1c(C(C)(C)O)cn2ncnc(Oc3ccc(NC(=O)Nc4ccc(Cl)c(C(F)(F)F)c4)c(F)c3)c12` stands 63.1%.
As to `CCN(CC)Cc1cc(Nc2c3ccc(Cl)cc3nc3ccc(OC)cc23)ccc1O`, the growth was 72.5%.
The result for `CN([N-]C(=O)CC(=O)[N-]N(C)C(=S)c1ccccc1)C(=S)c1ccccc1.[Cu+2]` reads -15.6% (active).
Under `O=C(Cn1nnc2ccccc21)N/N=C/c1c[nH]c2ccccc12` stands 31.1%; under `Cc1ccc(-n2nc3n(/c2=N\C(=O)NS(=O)(=O)c2ccc(C)cc2)CCN3C2=NCCN2)cc1`, 146%; under `COc1cc(-c2nn(-c3ccc(NC(=O)c4cc(Cl)cc(Cl)c4)cc3)cc2-c2ccncc2)ccc1Cl`, 41%.
The result for `Cc1cc2c(-c3nc4ccccn4c3Nc3cccc4ccccc34)c(O)c(O)cc2c(O)c1-c1c(C)cc2c(-c3nc4ccccn4c3Nc3cccc4ccccc34)c(O)c(O)cc2c1O` reads 28.6%.
With `Nc1cc(C(=O)NC[C@H]2CN(c3ccc(N4CCC(C(=O)O)CC4)cc3)C(=O)O2)ccc1Cl`, the growth is 97.9%.
With `CC(=O)O[C@@H]1/C=C/C(=O)N[C@@H](C)CCC/C=C/[C@@H]2CCC[C@H]21`, the growth was 99.8%.
Under `O=[N+]([O-])c1cccc(-c2nc3sccn3c2-c2ccnc(NCCCNS(=O)(=O)c3ccc(F)cc3)n2)c1` stands -12.9% (active).
Under `COc1ccc(-c2ccc(-c3ccc(C(=N)N)cn3)o2)cc1Cl` stands -59.5% (active); under `CC(C)(C)OC(=O)NCc1cccc(N=C=S)c1`, -24% (active); under `CCC1CCc2nc3sc(C(=O)Nc4ccccc4F)c(N)c3cc2C1` (centres undefined), 21.5%.
The result for `c1ccc2c(-c3nc(N4CCOCC4)c4c5c(sc4n3)CCCCCC5)cccc2c1` reads 114%; that for `O=C1Nc2ccccc2C12CC(c1ccc(Cl)cc1)=NN2` (centres undefined), 99.1%.
With `CC1=C(C(=O)n2c3ccccc3c3ccccc32)C(c2cccc([N+](=O)[O-])c2)C(C(=O)n2c3ccccc3c3ccccc32)=C(C)N1`, the growth is 91%.
For `O=C(Nc1nc(-c2ccccc2)cc(-c2ccc(Cl)cc2)n1)c1ccncc1`, the growth was 110%.
With `O=C(N/N=C/c1coc2ccccc2c1=O)c1cc2oc(-c3ccccc3)cc2[nH]1`, the growth is 99%.
The result for `CCC(=O)N1C/C(=C/c2ccc(OC)cc2)C(=O)/C(=C/c2ccc(OC)cc2)C1` reads 25.1%.
As for `O=C(C(=O)N1CCCC1)c1cn(CCCn2cc(C(=O)C(=O)N3CCCC3)c3cc(Br)ccc32)c2ccc(Br)cc12`, the growth is 86.5%.
Under `COc1ccc2[nH]c(C(=O)N3CCN(C(=O)OCc4ccc5c(Cl)cc(Cl)c(O)c5n4)CC3)cc2c1` stands -45% (active); under `CC(C)CCC[C@@H](C)[C@H]1CCC2C3=CCC4C(=O)C=CC(=O)C4C3CC[C@@]21C` (some centres undefined), -5.46% (active).
The result for `Cc1nc(N)nc2c1CCC(Nc1ccccc1)S2` (centres undefined) reads 97.1%.
For the compound `FC(F)(F)c1ccc(-c2cnc(Br)nc2NC2CCCCCC2)cc1`, the growth is 8.9% (active).

Values taken from PubChem BioAssay (NCI).
